Screening results as filed in PubChem BioAssay.
This is a sample that favours compounds with a hit; in the whole collection about 3.5% have one here.
FBW7 act – FBW7 E3 ligase activators, primary screen, biochemical, AlphaScreen, human | F-box/WD repeat-containing protein 7 (Homo sapiens), Q969H0 | AlphaScreen FBW7–phospho-cyclin E peptide binding, activator screen | normalized activity (activation), % at 26.1 µM | hit rate 0.13% among 650,000 | AID 1259310, 2017; in the data active = normalized activity above about 1.9%;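 also: purified mutant Fbw7 with reduced substrate affinity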
MITF inh – MITF inhibitors, primary screen, biochemical, AlphaScreen, human. AID 1259374, 2018. AlphaScreen MITF homodimerization, bead proximity signal. hit rate 0.91% among 650,000. inhibition, % at 2.6 µM; in the data active = inhibition above about 50%
Target sequence (O75030 whole entry, looked up): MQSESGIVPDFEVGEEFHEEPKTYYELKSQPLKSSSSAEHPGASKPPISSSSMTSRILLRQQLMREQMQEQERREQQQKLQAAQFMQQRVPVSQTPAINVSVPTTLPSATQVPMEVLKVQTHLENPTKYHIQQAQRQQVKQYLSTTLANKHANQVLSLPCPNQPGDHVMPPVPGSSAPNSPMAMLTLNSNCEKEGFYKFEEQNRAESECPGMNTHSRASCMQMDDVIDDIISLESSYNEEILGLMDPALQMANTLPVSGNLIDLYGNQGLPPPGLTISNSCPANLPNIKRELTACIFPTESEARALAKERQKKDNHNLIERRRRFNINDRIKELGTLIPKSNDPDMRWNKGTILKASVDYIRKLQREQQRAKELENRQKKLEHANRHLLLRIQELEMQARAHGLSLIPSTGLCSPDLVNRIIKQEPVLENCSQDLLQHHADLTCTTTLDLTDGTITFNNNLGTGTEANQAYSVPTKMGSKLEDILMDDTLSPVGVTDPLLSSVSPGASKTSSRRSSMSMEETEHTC
TEAD-YAP block – TEAD-YAP interaction inhibition, primary screen, TEAD-YAP interaction inhibitor project, luminescence, HEK-TIYL cells; hit rate 1.4% among 640,000; TEAD-Gal4/YAP UAS-luciferase luminescence; inhibition, % at 9.12 µM; in the data active = inhibition above about 32%
GPR151 activ – activators of human GPR151, primary screen, cell-based, PathHunter beta-arrestin, luminescence; activation, % at 11.2 µM; PathHunter beta-arrestin GPR151 cells; AID 1508602, 2020; hit rate 1% among 650,000; in the data active = activation above about 4.9%
GPR151 confirm – GPR151 activators, triplicate retest, confirmation, cell-based, PathHunter beta-arrestin, luminescence | activation, % at 11.2 µM | 6,700 tested, under 10 active | GPR151 PathHunter beta-arrestin cells, 90 min; % of EA-reagent control over plate median | AID 1508609, 2020 | shares compounds with GPR151 activ;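 active = mean percent activation across replicates above the confirmation screen cutoff of 4.91%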
GPR119 counter – GPR119 activators in beta-arrestin cells, counter-screen for GPR151 activator project, cell-based, PathHunter beta-arrestin, luminescence, triplicate; shares compounds with GPR151 activ; 90 min; 0 = compound-well median, 100 = enzyme-acceptor control; activation, % at 11.2 µM; hit rate 0.3% among 6,700; AID 1508611, 2020;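 active = mean percent activation in the counterscreen above 29.09%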;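 also: counterscreen on off-target GPR119 to flag nonselective hits from the GPR151 activator screen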
Each line names hits and unclear results; the compound was inactive in the other large screens (follow-up assays come after a bar, where shown); ! = not active in a repeat.

COC(=O)C(CCSC)NC(=O)C1CC(Cc2ccc(F)cc2)=NO1 (stereo not drawn)	none
CCOC(=O)C(C)Oc1ccc2c(=O)c(Oc3cccc(OC)c3)coc2c1 (stereo not drawn)	GPR151 activ 11 | GPR151 confirm inactive | GPR119 counter inactive
CCOC(=O)c1ccc(NC(=O)CCSc2nc(N)c3c(C)c(C)sc3n2)cc1	GPR151 activ 6.8 | GPR151 confirm inactive | GPR119 counter inactive
COc1ccc(CNC(=O)CCc2c(C)nc3c(c(C)nn3C(C)(C)C)c2C)cc1	GPR151 activ 7.2 | GPR151 confirm inactive | GPR119 counter inactive
COc1ccc(-c2cc(C(F)(F)F)n3nc(C(=O)NC(C)(C)CC(C)(C)C)cc3n2)cc1OC	none
Cc1cc(/C=C2\C(=O)NC(=S)N(c3ccc(F)cc3)C2=O)c(C)n1C1CC1	GPR151 activ 5.3 | GPR151 confirm inactive | GPR119 counter inactive
CCOC(=O)C(=O)NCC(c1cccnc1)N1CCN(c2ccccc2F)CC1 (stereo not drawn)	none
Cc1ccc(NC(=O)c2c(O)c3c([nH]c2=O)CCCC3)cc1	none
C[C@H]1C[C@@H]2[C@H]([C@@H](O)C[C@@]3(C)[C@H]2CC[C@]3(O)C(=O)CO)[C@@]2(C)C=CC(=O)C=C12	GPR151 activ 6.9! (no result: TEAD-YAP block) | GPR151 confirm inactive | GPR119 counter inactive
CSCCNCc1c(C(=O)N2CCCCC2)nc2c(C)cccn12	GPR151 activ 9.0 | GPR151 confirm inactive | GPR119 counter inactive
Cc1ccc2c(c1)cc(CN(Cc1cccs1)C(=O)C1CC1)c1nnnn12	GPR151 activ 5.4 | GPR151 confirm inactive | GPR119 counter inactive
CCOC(=O)c1c(NC(=O)c2cc(-c3cccs3)on2)sc(C(C)=O)c1C	none
Cc1ccc(C(=O)Nc2ccc3oc(-c4ccncc4)nc3c2)cc1C	GPR151 activ 4.9 | GPR151 confirm inactive | GPR119 counter inactive
Cc1nc2sc(C(=O)c3ccc(Br)cc3)c(N)c2c(C)c1CC(=O)c1ccccc1	GPR151 activ 7.0 | GPR151 confirm inactive | GPR119 counter inactive
c1ccc(-n2cnc3c(NCc4cccnc4)nc(NCCN4CCOCC4)nc32)cc1	none
O=C(CCS(=O)(=O)c1ccc(Br)s1)NC1CCCc2ccccc21 (stereo not drawn)	none
O=C1N(Cc2ccc(F)cc2F)CCN1c1ccc2c(c1)OCO2	GPR151 activ 9.8 | GPR151 confirm inactive | GPR119 counter inactive
CC(Sc1nnc(COc2ccccc2)n1-c1ccccc1)C(=O)NC(c1ccccc1)c1ccccc1 (stereo not drawn)	none
COc1cccc(C2=NN3C(C2)c2cccc(OC)c2OC3c2ccc(F)c(F)c2)c1 (stereo not drawn)	none
CCN(C(=S)NCCOC)c1cccc2ccccc12	GPR151 activ 14 | GPR151 confirm inactive | GPR119 counter inactive
CCOC(=O)CSc1nc2c(sc(=S)n2Cc2ccccc2)c(=O)n1Cc1ccccc1	GPR151 activ 6.0 | GPR151 confirm inactive | GPR119 counter inactive
S=c1[nH]nc(-c2cccs2)n1-c1ccc2c(c1)OCCO2	none
O=C(NCc1ccccn1)c1cccc(OC2CCN(C3CCSCC3)CC2)c1	GPR151 activ 8.7 | GPR151 confirm inactive | GPR119 counter inactive
O=C(NCc1cccnc1)c1ccnc(Nc2cnccn2)c1	GPR151 activ 6.6 | GPR151 confirm inactive | GPR119 counter inactive
C/C(Cl)=C\Cn1cnc2c1c(=O)n(C)c(=O)n2C	none
Cc1ccc(C(NC(=O)COc2ccccc2)c2cc(Cl)c3cccnc3c2O)cc1 (stereo not drawn)	none
O=S(=O)(c1ccc(-c2ccccc2)cc1)N1CCSC1c1ccc(Cl)cc1 (stereo not drawn)	none
Cc1cc(C)cc(Oc2c(C(F)(F)F)oc3c(CN4CCCCC4)c(O)ccc3c2=O)c1	none
